Screening data (PubChem)
Only some compounds are listed: those with a hit (about 3.8% of all), similar ones and a draw of the others.
TGFb inhibitor = qHTS for Inhibitors of TGF-b | HepG2 CAGA-GFP TGF-b/SMAD3 reporter, GFP fluorescence, 18 h; TGF-beta stimulated, 500 pg/mL final | Potency, µM (top dose mostly 46.1 µM), inactives show at the top dose activity, negative = inhibition, hits mostly inhibitors | 1.2% of 410,000 active; note: % is set by controls: 0 for no effect and ±100 for the full control effect; nearly all actives have a fitted effect of over 65% in size
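HEPG2 CAGA-GFP reporter cells (1000/well, DMEM with 1% FBS) received compounds, then recombinant TGF-beta at 500 pg/mL final for 18 hours at 37 degrees C. Per-cell GFP summed per well was normalised to unstimulated and stimulated DMSO controls before curve fitting.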
ATXN2 expr inh = Primary qHTS for Inhibitors of ATXN expression | Potency, µM (top dose mostly 57 µM), without a hit: at the top dose activity change, negative = inhibition, usual class: inhibitors | AID 1745845, 2022 | 0.72% of 360,000 active | HEK-293 ATXN2-luciferase reporter, luminescence, 24 h; note: % is set by controls: 0 for no effect and ±100 for the full control effect; nearly all actives have a fitted effect of over 55% in size
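qHTS (up to 57 uM final) was run with 24 h compound exposure of reporter cells at 37 °C. Each well was multiplexed: SteadyGlo luminescence measured ATXN2-luciferase expression after a fluorogenic Gly-Phe-AFC viability readout (25 uM final).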
HepG2 viability = qHTS for Inhibitors of TGF-b: Cytotox Counterscreen | Potency, µM (titrated, usually from 46.1 µM), inactives show at the highest dose activity change, negative = cytotoxicity, actives largely listed as cytotoxic | HepG2 CAGA-GFP viability, ATP luminescence, 18 h | AID 588856, 2011 | 0.76% of 410,000 active
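HepG2 CAGA-GFP cells (1000/well, DMEM with 1% FBS) received compound, then TGF-beta at 500 pg/mL final, and were incubated 18 hours at 37 degrees C. Viability was read by CellTiter-Glo luminescence. Media-only wells were set as complete cell-killing and DMSO as no toxicity.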
A549 viability = Nrf2 qHTS screen for inhibitors: counterscreen for cytotoxicity; A549 ARE-Fluc cells, CellTiter-Fluor viability, 18-24 h; Potency, µM (titrated, usually from 46 µM), without a hit: at the highest dose activity change, negative = cytotoxicity, usual class: inhibitors; 0.16% of 390,000 active; AID 504648, 2011; note: % is set by controls: 0 for no effect and ±100 for the full control effect
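A549 ARE_Fluc cells in 5% FBS OPTI-MEM were exposed to compounds in concentration-response for 18-24 h at 37 deg C. Viability was read by CellTiter-Fluor fluorescence (Ex 405/Em 525) after 30 min, before the luciferase read.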
S2 tox = Viability Counterscreen for Primary qHTS for Inhibitors of ATXN expression. S2 cells (HEK-293 line with an ATXN2-luciferase reporter) viability, CellTiter-Fluor protease fluorescence, 24 h. Potency, µM (series often up to 56.7 µM), most hits filed as cytotoxic. 0.49% of 400,000 active; note: nearly all actives have a fitted effect of over 40% in size
Nrf2 block = Nrf2 qHTS screen for inhibitors; A549 ARE-Fluc reporter, luciferase luminescence, 18-24 h; Potency, µM (titrated, usually from 46 µM), without a hit: at the highest dose activity change, negative = inhibition, actives largely listed as inhibitors; 2.1% of 360,000 active; note: % is set by controls: 0 for no effect and ±100 for the full control effect; nearly all actives have a fitted effect of over 60% in size
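Nrf2 function is reported as luminescence of an ARE-controlled luciferase in A549 cells. Compounds were tested at several concentrations, and a CellTiter-Fluor read on the same wells flagged cytotoxicity.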
The depositor's hits bear a star; i = inactive; ? = inconclusive; . = no result shown; ! = not active in a repeat; [ ] = dose if it differs, or a comment. Calls come from the whole dose curve; as a rule, active = well fitted curve in the direction sought with a large enough effect; inconclusive = small, poorly fitted or top-dose-only effect, or another doubt; inactive = no such curve, though single readings can be large; an effect the other way counts as inactive or inconclusive. Potency is the fitted concentration of half-maximal effect.

SMILES	TGFb inhibitor	ATXN2 expr inh	HepG2 viability	A549 viability	S2 tox	Nrf2 block
Cc1ccc(S(=O)(=O)NCC(=O)N(CC(=O)NCc2ccco2)Cc2ccccc2)cc1	2%	-4%	16µM*	0%	i	13%
COc1ccc(CNCc2ccc(C(=O)O)s2)cc1	?	-1%	8%	-3%	i	9%
CC(CCc1ccccc1)NC(=O)CSc1n[nH]c(-c2ccccc2)n1 (centres undefined)	-42%	.	-34%	-11%	.	.
CC(O)CNc1nc2c(c(=O)n(C)c(=O)n2C)n1C/C=C/c1ccccc1 (centres undefined)	-18%	-8%	-30%	-6%	i	23µM*
Cc1ccc(NS(=O)(=O)c2ccc(C3CCCCC3)cc2)cc1	13µM*	-30%	10µM*	-3%	?	?
C/C(=N\NC(=O)C1CCCN(S(=O)(=O)c2ccccc2)C1)c1ccncc1 (centres undefined)	14%	3%	9%	2%	i	5%
O=Cc1ccc2[nH]ccc2c1	-30%	.	-12%	.	.	.
CC(=O)Nc1ccc(S(=O)(=O)Nc2cccc3cccnc23)cc1	0%	-18%	-28%	-2%	.	?
COc1cccc(/C=N/Nc2nc(Nc3ccccc3)nc(-n3nc(C)cc3C)n2)c1O	1.6µM*	?	-43%	?	?	?
CCOc1ccc(C(=O)NCC(=O)NCC(c2cccs2)N2CCOCC2)cc1 (centres undefined)	17%	13%	-3%	2%	i	4%
Cc1cc(C)n(-c2nc(NCCN(C)C)c3c4c(sc3n2)CCCC4)n1	?	14µM*	4.5µM*	1%	22µM*	?
ClC(Cl)c1nnc(-c2ccccc2)c(-c2c[nH]c3ccccc23)n1	13µM*	-19%	-57%	?	i	10µM*
O=C(NCc1ccc(F)cc1)c1ccc(S(=O)(=O)Nc2cccc(C(F)(F)F)c2)cc1	?	4%	-57%	-5%	i	23µM*
COC(=O)c1c(C)[nH]c(C(=O)COC(=O)CCc2ccc(OC)c(OC)c2)c1C	1%	.	-18%	.	i	.
CCN(CC)c1ccc(N=Cc2ccccc2[N+](=O)[O-])cc1	?	?	8.9µM*	-16%	?	?
COc1ccc(Nc2c3c(nc4ccccc24)CCC3)c(OC)c1	?	-33%	-32%	-16%	i	?
Cn1c(=O)c2sccc2n(Cc2cccc(Br)c2)c1=O	3%	-21%	1%	-1%	i	10µM*
C[C@H]1CN([C@@H](C)CO)C(=O)c2cccc(NC(=O)Nc3ccc(C(F)(F)F)cc3)c2O[C@@H]1CN(C)Cc1ccc(Cl)c(Cl)c1	?	0%	13µM*	?	14µM*	?
Cc1ccc(NC(=O)COc2ccc(Cl)cc2Cl)cc1S(=O)(=O)N1CCOCC1	-9%	-8%	-21%	?	i	21µM*
COc1ccc(S(=O)(=O)N2CCCOC2CNC(=O)C(=O)NCCCN2CCOCC2)cc1C (centres undefined)	-8%	0%	1.4µM*	1%	i	-2%
O=C(COC(=O)/C=C/c1cccc(Br)c1)NC1CCCC1	-1%	2%	10%	10%	i	5%
CCCOc1ccc(-c2nonc2NC(=O)c2oc3ccc(Cl)cc3c2C)cc1OCCC	6%	11%	1%	-16%	i	-6%
